The panel holds about 83,000 compounds, 20% with a hit somewhere; the sample as a whole holds those more often.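 Method: cells in 96-well plates; compound added at one concentration; 48 h incubation; percent growth measured; values under 10 scored active.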 A number with no mark means an inactive call. Calls of active or inactive are those of the source.
test system: SK-MEL-28 melanoma; assay: NCI-60 one-dose screen, 48 h (100 = growth as untreated, 0 = no growth, -100 = all killed); details: 10 µM unless noted
Experimental: Growth inhibition of the SK-MEL-28 human tumor cell line is measured as a screen for anti-cancer activity. Cells are grown in 96 well plates and exposed to the test compound for 48 hours. Compounds are tested at a single concentration, which is 10^-5 M for most compounds. The reported endpoint is percent growth (GI% or GIPRCNT), where numbers from 0 - 100% represent growth inhibition, and numbers from -100% - 0 represent cell death. For example, a value of 40 represents 60% growth inhibition. A value of 0 means no net growth occurred over the course of the experiment. A value of -40 indicates 40% of cells at the beginning of the experiment died by the end of the experiment. A value of -100 means all cells are dead at the end of the experiment.
NCI-60 Human Tumor Cell Lines Screen was performed using the standard one-dose NCI protocol, which is described in more detail at https://dtp.cancer.gov/discovery_development/nci-60/default.htm.
Compounds with GIPRCNT values below 10 were considered active. Activity score was based on GIPRCNT using the following formula: […]
Score is 0 for GIPRCNT values of 100 or above, 50 for GIPRCNT values of 0, and 100 for GIPRCNT values of -100.

| SMILES | growth |
| --- | --- |
| C=C(C)[C@@H]1CC[C@]2(COC(C)=O)CC[C@]3(C)[C@H](CC[C@@H]4[C@@]5(C)CCCN(C(C)=O)C(C)(C)[C@@H]5CC[C@]43C)[C@@H]12 | 96.6% |
| COc1ccc(/C=C/C(c2cc(OC)c(OC)c(OC)c2)n2cncn2)cc1 (stereo not given) | 62.6% |
| O=C(NNC(=O)c1nc2cc(F)ccc2n2cccc12)c1cnccn1 | 36.4% |
| Cn1c(=O)c2[nH]c(SCC(=O)Nc3ccc(C(=O)/C=C/c4ccccc4Cl)cc3)nc2n(C)c1=O | 99.9% |
| N#Cc1ccc(O)c(C2=NCC(Cc3ccccc3)O2)c1 (stereo not given) | 80.2% |
| CNC(=O)c1ccccc1Nc1nc(Nc2cc(OC)c(OC)c(OC)c2)ncc1Br | -13.6% (active) |
| CCN(CC)Cc1cc(Nc2ccnc3cc(Cl)ccc23)ccc1O | 94.9% |
| CCc1ccc(CCC(=O)Nc2ncc(Cc3cc(Cl)ccc3Cl)s2)o1 | 55.9% |
| COc1ccc(/C=C/c2ccc3ccccc3n2)c(OC)c1 | 81.7% |
| O=C(CCSc1nnc2n(Cc3ccccc3)c(=O)c3c4c(sc3n12)CCCC4)N1CCN(c2ccccc2)CC1 | 87.4% |
| Cc1nc2c(=O)nc3s/c(=C\c4ccco4)c(=O)n3c2nc1C | 100% |
| N#Cc1cncc(-c2ccc3ncnc(Nc4cccc(Cl)c4)c3c2)c1 | 81.8% |
| COc1cccc(CCNc2ncnc3c2ncn3Cc2nnc3c4ccccc4c(Cl)nn23)c1 | 71.6% |
| COc1ccc(/C=C/C(=O)c2ccc(NC(=O)CSc3nc4c([nH]3)c(=O)n(C)c(=O)n4C)cc2)cc1OC | 95.7% |
| O=C(/C=C(O)/C=C/c1cccc2[nH]ccc12)/C=C/c1cccc2[nH]ccc12 | 97.6% |
| FC(F)(F)Oc1cccc(-c2cnc3ccc(-c4ccncc4)nn23)c1 | 20% |
| COc1cccc(-c2cc(-c3cccc(Cl)c3)c(C#N)c(=O)[nH]2)c1 | 72.3% |
| O=C(NNc1cnccn1)c1nc2cc(F)ccc2n2cccc12 | 21% |
| CC1C(/C=N/NC(N)=S)C(C#N)(C#N)C1(C#N)C#N (stereo not given) | 116% |
| N#CSc1c[nH]c2cccc(/C=C/C(=O)/C=C(O)/C=C/c3cccc4[nH]cc(SC#N)c34)c12 | -68.2% (active) |

| SMILES | growth |
| --- | --- |
| O=S(=O)(Oc1ccc(Br)cc1)c1ccc(Cl)cc1 | 103% |
| CCOc1c(OC)cc2c(c1O)C(=O)N[C@@H]1[C@@H](O)[C@@H](O)[C@H](O)C[C@@H]21 | 105% |
| CN(C)CCCC1(c2ccc(F)cc2)OCc2cc(-c3ccc4cc[nH]c4c3)ccc21 (stereo not given) | 64.1% |
| COc1ccc2c(c1)c(-c1nc(-c3c[nH]c4ncccc34)cs1)cn2CCCN1CCOCC1 | -54.1% (active) |
| COc1ccccc1C(=O)Nc1cccc(NC(=O)c2ccoc2C)c1 | 60.1% |
| Cc1c(Cl)cccc1C(=O)Nc1nc2c(s1)CN(C(=O)c1ccc(C(F)(F)F)cc1)CC2 | 59.1% |
| CCN1C(=O)N(CC)C2C1NC(=S)N2/N=C/c1ccc(OC)cc1 (stereo not given) | 71% |
| CN1C(=O)/C(=C2\SC(=Nc3ccccc3)N(Nc3ccccc3)C2=O)c2ccccc21 | 105% |
| Cc1ccc2nc(-c3ccc(C(=O)NNC(=S)Nc4ccccc4)cc3)[nH]c2c1 | 95.3% |
| CC1(C)N=C(N)N=C(N)N1c1ccc(CCCCc2ccccc2)c(Cl)c1 | 25.2% |
| Cc1nn(-c2ccccc2)c(N)c1N=C1NC(=O)/C(=C/c2ccc(Br)cc2)S1 | 94.5% |
| CC1=C2[C@@H](CC1)[C@]1(C)O[C@@](c3ccccc3)(C[C@H]1OC(=O)CO)[C@H]2OC(=O)/C=C/c1ccccc1 | 117% |
| O=C(CCl)NNc1nccc(Nc2ccc(S(=O)(=O)Nc3ccncc3)cc2)n1 | 53.7% |
| Nc1nc(N)c(N=Nc2ccccc2)c(-c2ccccc2)n1 | 76.2% |
| CN(CCC(=O)c1ccccc1)CCC(=O)c1ccccc1 | 103% |
| NC(=O)c1c(NC(=O)c2cccc(C(F)(F)F)c2)sc2c1CCC(=O)C2 | 20.7% |
| NC(=O)c1c(NC(=O)c2cccs2)sc2c1CCC(=O)C2 | 50.7% |
| CS(=O)(=O)c1ccc(NC(=O)c2ccccc2)nc1 | 112% |
| O=C(CSc1nnc(-c2cc(-c3ccccc3)nc3ccccc23)n1-c1ccccc1)Nc1ccc(C(=O)/C=C/c2ccc(Cl)cc2)cc1 | 99.8% |
| CN(C)c1ccc(/C=C(\C#N)c2cc3ccccc3[nH]2)cc1 | 54.7% |

— PubChem BioAssay (NCI)
